Some test systems named below: DU-145 prostate; K-562 leukemia; MALME-3M melanoma; MDA-MB-231 breast; RXF 393 renal; SF-268 CNS; SF-295 CNS; SF-539 CNS; UACC-257 melanoma; M14 melanoma; HCT-15 colon; HT29 colon; SNB-75 CNS; SNB-19 CNS; U251 CNS; PC-3 prostate; SK-MEL-5 melanoma; UACC-62 melanoma; LOX IMVI melanoma; SK-MEL-28 melanoma.
Test in all cases: NCI-60 one-dose screen, 48 h (100 = growth as untreated, 0 = no growth, -100 = all killed)
Holding throughout (conditions): 10 µM unless noted

This passage reports growth results from PubChem BioAssay (NCI).

The panel holds about 83,000 compounds, 20% with a hit somewhere; the sample as a whole holds those more often.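 In brief: 96-well plates, 48 h treatment, single concentration, percent growth endpoint.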 Unmarked numbers belong to inactive results. Active and inactive are the calls of the source. How the source made its calls: active means growth percent below 10; inactive means the rest.

Take `Cc1cc(O)ccc1Sc1ccccc1[N+](=O)[O-]`: the growth is 96% in the assay on DU-145 prostate; 101% in the assay with K-562 leukemia; 79.6% in the assay with MALME-3M melanoma; 106% in the assay with MDA-MB-231 breast; 106% in the assay on RXF 393 renal; 98.4% in the assay with SF-268 CNS. In addition, the growth in the assay with SF-295 CNS is 90.1%; with SF-539 CNS it was 102%; in the assay with UACC-257 melanoma it was 88.1%; in the assay with M14 melanoma, 88.9%; in the assay with HCT-15 colon, 92.7%; in the assay on HT29 colon it was 94.3%. In addition, the growth was 94.8% in the assay with SNB-75 CNS; 91.6% with SNB-19 CNS; 94.2% in the assay with U251 CNS; 82.3% with PC-3 prostate; 91.1% in the assay with SK-MEL-5 melanoma; 76% in the assay on UACC-62 melanoma. Also, the growth was 84.1% in the assay on LOX IMVI melanoma and 101% in the assay on SK-MEL-28 melanoma.

Turning to `Cc1ccc(C(CN(C)C)C(=O)c2ccccc2)cc1` (stereo not given), the growth with DU-145 prostate was 34.7%; in the assay on K-562 leukemia, -26.8% (active); with MALME-3M melanoma, 79.8%; in the assay with MDA-MB-231 breast it was 25.4%; in the assay with RXF 393 renal, 43.6%; in the assay with SF-268 CNS, 25.9%. Also, the growth in the assay with SF-295 CNS is 85.6%; in the assay on SF-539 CNS, 57.6%; in the assay on UACC-257 melanoma, 49.1%; with M14 melanoma it was 31.6%; with HCT-15 colon it was -12.1% (active); in the assay with HT29 colon it was -34.3% (active). For the same molecule, the growth is 54.1% in the assay with SNB-75 CNS; 85.7% in the assay with SNB-19 CNS; 41.7% in the assay with U251 CNS; 32.9% in the assay on PC-3 prostate; 64.1% with SK-MEL-5 melanoma; 6.99% (active) in the assay on UACC-62 melanoma. For the same molecule, the growth with LOX IMVI melanoma was -6.07% (active).

Regarding `CCN(CC)CCNC(=O)n1cc(-c2ccncc2)c(-c2cc(Cl)cc(OC)c2)n1`, the growth with DU-145 prostate was 81.3%; in the assay with K-562 leukemia, 66.7%; in the assay with MALME-3M melanoma, 111%; in the assay with MDA-MB-231 breast, 82.8%; with RXF 393 renal, 61.8%; in the assay with SF-268 CNS, 73.9%. Besides, the growth in the assay with SF-295 CNS was 80.3%; in the assay on SF-539 CNS, 44%; in the assay with UACC-257 melanoma, 89.4%; in the assay on M14 melanoma, 108%; in the assay with HCT-15 colon, 86%; in the assay on HT29 colon, 31.3%. The growth was 48% with SNB-75 CNS; 76.5% in the assay with SNB-19 CNS; 75.4% in the assay on U251 CNS; 79.8% in the assay on PC-3 prostate; 84.8% in the assay on SK-MEL-5 melanoma; 70.3% in the assay on UACC-62 melanoma. Moreover, the growth in the assay on LOX IMVI melanoma is 78.7%; in the assay on SK-MEL-28 melanoma, 91.3%.

For the molecule `CCCCCCCC/C=C/CCCCCCCC1=NC(C)(C)CN1C(C)C`, the growth in the assay on DU-145 prostate was 21.9%; in the assay on K-562 leukemia, -54.5% (active); with MALME-3M melanoma, -19.5% (active); in the assay with MDA-MB-231 breast, -9.32% (active); in the assay with RXF 393 renal it was -68.1% (active); with SF-268 CNS, 4.16% (active). Also, the growth in the assay on SF-295 CNS was 6.07% (active); in the assay with SF-539 CNS, 8.28% (active); in the assay on UACC-257 melanoma, 11.1%; with M14 melanoma, -75.3% (active); in the assay with HCT-15 colon, -45.1% (active); with HT29 colon, -51.3% (active). Also, the growth with SNB-75 CNS was 25.5%; in the assay with SNB-19 CNS it was 46.4%; with U251 CNS, -76.1% (active); with PC-3 prostate, -74.4% (active); in the assay with SK-MEL-5 melanoma, -86.3% (active); in the assay on UACC-62 melanoma, -60.5% (active). Moreover, the growth with LOX IMVI melanoma was -81.2% (active).

`COc1cnc2c(c1)C(=O)c1c-2n(CCCN2CCN(C)CC2)c(=O)c2cc(Cl)ccc12`: the growth was 33.1% in the assay with DU-145 prostate; -76.1% (active) with K-562 leukemia; 75.4% with MALME-3M melanoma; 48.6% in the assay on MDA-MB-231 breast; 46.9% with RXF 393 renal; 35.7% in the assay on SF-268 CNS. In addition, the growth is 35.5% in the assay on SF-295 CNS; 14.7% in the assay with SF-539 CNS; 14.1% in the assay on UACC-257 melanoma; -54.4% (active) in the assay with M14 melanoma; 41.8% in the assay with HCT-15 colon; -60.6% (active) in the assay on HT29 colon. The growth in the assay with SNB-75 CNS was 38.7%; in the assay with SNB-19 CNS, 46.3%; in the assay on U251 CNS, 45.4%; with PC-3 prostate, 40.5%; in the assay with SK-MEL-5 melanoma, 65.4%; in the assay on UACC-62 melanoma, -49% (active). In addition, the values for the growth with LOX IMVI melanoma and in the assay with SK-MEL-28 melanoma were 38.2% and -53.8% (active), respectively.

On to `CC(=O)N1N=C(C2C(=O)N(C)C(=O)N(C)C2=O)CC1c1ccccc1C(=O)O` (stereo not given), for which the growth in the assay with DU-145 prostate is 103%; in the assay with K-562 leukemia, 87.5%; in the assay with MALME-3M melanoma, 104%; in the assay with MDA-MB-231 breast, 104%; in the assay with RXF 393 renal it was 104%; in the assay on SF-268 CNS it was 96.7%. The growth is 112% with SF-295 CNS; 104% in the assay on SF-539 CNS; 95.7% with UACC-257 melanoma; 96.7% with M14 melanoma; 110% with HCT-15 colon; 98.9% in the assay on HT29 colon. In addition, the growth in the assay with SNB-75 CNS was 95%; in the assay with SNB-19 CNS it was 106%; in the assay with U251 CNS, 104%; with PC-3 prostate it was 95.4%; in the assay with SK-MEL-5 melanoma it was 107%; with UACC-62 melanoma, 100%. Besides, in the assay on LOX IMVI melanoma, the growth was 99.1%.

`Nc1nc(NC2CC2)cc(-c2cccc(Cl)c2Cl)n1`: the growth is 78.3% in the assay on DU-145 prostate; 18.9% with K-562 leukemia; 64.4% with MALME-3M melanoma; 66.8% in the assay on MDA-MB-231 breast; 73.3% in the assay on RXF 393 renal; 67.6% in the assay with SF-268 CNS. Also, the growth with SF-295 CNS is 55.7%; with SF-539 CNS it was 55.7%; with UACC-257 melanoma, 49.8%; in the assay on M14 melanoma, 18.3%; in the assay with HCT-15 colon it was 25%; with HT29 colon, 13.6%. The growth with SNB-75 CNS is 39.2%; in the assay with SNB-19 CNS, 59.1%; with U251 CNS it was 39.1%; in the assay with PC-3 prostate, 64.6%; in the assay with SK-MEL-5 melanoma, 46.5%; with UACC-62 melanoma, 36.1%. The growth in the assay with LOX IMVI melanoma was 40.7%.

On to `NC(=O)N/N=C\c1ccc([N+](=O)[O-])o1`, for which the growth in the assay on DU-145 prostate was 105%; in the assay with K-562 leukemia it was 101%; with MALME-3M melanoma it was 73%; in the assay on MDA-MB-231 breast, 122%; in the assay with RXF 393 renal, 123%; in the assay on SF-268 CNS, 102%. The growth with SF-295 CNS is 97.7%; in the assay with SF-539 CNS, 102%; with UACC-257 melanoma it was 91.9%; with M14 melanoma, 112%; with HCT-15 colon, 92.5%; in the assay on HT29 colon, 111%. Further, the growth was 84.3% in the assay on SNB-75 CNS; 113% in the assay on SNB-19 CNS; 93% in the assay on U251 CNS; 85.2% in the assay with PC-3 prostate; 107% with SK-MEL-5 melanoma; 103% with UACC-62 melanoma. Besides, the growth in the assay on LOX IMVI melanoma was 91.5%.
